Assay [1] is described as follows: qHTS assay to identify small molecule agonists of the sonic hedgehog signaling (Shh) pathway (AID 1259368; calls by dose curve;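 further: NIH/3T3-derived 3T3Gli1-Luc cells carrying a stable Gli1-driven firefly luciferase reporter; series mostly up to about 92 µM; nearly all actives have a fitted effect of over 15% in size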). The method in brief:
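3T3Gli1-Luc (NIH/3T3 clone, stable Gli1-Luc); 4 hr pre-incubation, then cpd in DMSO 24 hr, 37 C/5% CO2; luciferase reagent 30 min RT; luminescence.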
In general terms: Quantitative high-throughput screening tests each substance at several concentrations.

Assay [2] has as its target Estrogen receptor beta (Homo sapiens) (UniProt Q92731). As to the kind of experiment: qHTS assay to identify small molecule agonists of the estrogen receptor beta (ER-beta) signaling pathway (AID 1259377; active means well fitted activation curve with a large enough effect in the signal ratio in the repeat runs, not every such curve was filed as active; the % refers to the signal ratio). The method in brief:
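Agonist mode cell assay in GripTite HEK293T cells expressing an ER-beta fusion that drives beta-lactamase from an Upstream Activator Sequence; 16 hr compound exposure at 37C, then 2 h LiveBLAzer B/G FRET substrate at room temperature, fluorescence read-out.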

For assay [3] the target is unchanged. Nature of the assay: qHTS assay to identify small molecule antagonists of the estrogen receptor beta (ER-beta) signaling pathway (AID 1259378; active means well fitted inhibition curve with a large enough effect in the signal ratio in the repeat runs, not every such curve was filed as active; the % refers to the signal ratio). The method in brief: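 ER-beta-UAS-bla HEK293T cells in 2% charcoal-stripped FBS medium treated with compound plus 1nM final 17-beta-estradiol for 16 hr at 37C. Beta-lactamase reporter read by FRET substrate fluorescence after 2 hours at room temperature.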

Assay [4] in a line: qHTS assay to identify small molecule agonists of the androgen receptor (AR) signaling pathway in the presence of an antagonist - cell viability counter screen (AID 1259379).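 Further: MDA-kb2 human breast cancer cells carrying an MMTV luciferase reporter; series mostly up to about 92 µM; nearly all actives have a fitted effect of over 25% in size.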 The method in brief: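 Cells: MDA-kb2 (MMTV-luc, AR and GR elements), 3,000/well, 5 hr settle. Added: nilutamide 3.0uM final, then compounds (15 conc.). Incubation: 16 hr, 37C, no CO2. Read-out: CellTiter-Fluor, 1 hr, fluorescence.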

Assay [5] in a line: qHTS assay to identify small molecule agonists of the estrogen receptor beta (ER-beta) signaling pathway - cell viability counter screen (AID 1259380). Further: nearly all actives have a fitted effect of over 30% in size. The method in brief: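 HEK293T ER-beta-UAS-bla; 2% CS-FBS; 6 hr pre-plate, 16 hr cpd at 37C/5% CO2; LiveBLAzer read first, then CellTiter-Glo 30 min RT, luminescence.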
The target in assay [6] is Androgen receptor (Homo sapiens) (UniProt P10275). As to the kind of experiment: qHTS assay to identify small molecule agonists of the androgen receptor (AR) signaling pathway in the presence of an antagonist (AID 1259381; calls by dose curve; further: nearly all actives have a fitted effect of over 15% in size). The method in brief: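 MDA-kb2 cells, 3,000/well, rested 5hr at 37C/0% CO2 → nilutamide 3.0uM final or buffer → compounds, 15 conc. → 16hr at 37C → ONE-Glo, 30min RT → luminescence.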

A short description of assay [7]: qHTS assay to identify small molecule antagonists of the estrogen receptor beta (ER-beta) signaling pathway - cell viability counter screen (AID 1259382). Further: series mostly up to about 92 µM; nearly all actives have a fitted effect of over 55% in size. The method in brief:
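Cells: ER-beta-UAS-bla HEK293T, 2,000/well, 2% CS-FBS, 6 hr settle. Cpd + E2 (1nM final), 16 hr, 37C/5% CO2. Bla FRET substrate 2 hr RT, then CellTiter-Glo 30 min RT, luminescence.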

Assay [8] addresses Estrogen receptor (Homo sapiens) (UniProt P03372). As to the kind of experiment: qHTS assay to identify small molecule agonists of the estrogen receptor alpha (ER-alpha) signaling pathway in the presence of an antagonist (AID 1259383; calls by dose curve; further: top concentration of the series differs between compounds; nearly all actives have a fitted effect of over 15% in size). The method in brief: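 VM7Luc4E2, endog. ER-alpha + 4×ERE-luc; charcoal-stripped FBS, phenol red-free, 5 d; 24hr plating; +10.0nM ICI-182,780 (final); cpds 15 conc, 22hr, 37C/5% CO2; ONE-Glo luminescence.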

Assay [9] can be described thus: qHTS assay to identify small molecule agonists or antagonists of the thyroid stimulating hormone receptor (TSHR) signaling pathway - wild type cell line counter screen (AID 1259384; calls by dose curve). The method in brief: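 Wild-type Hek293 cells, 800/well, 18 h at 37C, then compound with Ro20-1724 for 30 min RT. cAMP by HTRF (cAMP-d2/anti-cAMP cryptate), 1 h RT, fluorescence read. 15 concentrations, triplicates.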

Assay [10] deals with Thyrotropin receptor (Homo sapiens) (UniProt P16473). Nature of the assay: qHTS assay to identify small molecule antagonists of the thyroid stimulating hormone receptor (TSHR) signaling pathway (AID 1259385; calls by dose curve; further: nearly all actives have a fitted effect of over 20% in size). The method in brief: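 TSHR-HEK293 cells (800/well) plated 18 h, then compounds with Ro20-1724 and TSH at 1.5 ng/mL final, 30 min at room temperature. cAMP quantified by HTRF (cAMP-d2/anti-cAMP-cryptate, 1 h); 15 concentrations in triplicate.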

A short description of assay [11]: qHTS assay to identify small molecule agonists of the estrogen receptor alpha (ER-alpha) signaling pathway in the presence of an antagonist - cell viability counter screen (AID 1259386).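 Further: series mostly up to about 92 µM; cells exposed to compounds for 22 h at 37 °C before the viability read; nearly all actives have a fitted effect of over 30% in size.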 The method in brief: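 VM7Luc4E2, stripped-serum pre-culture 5 d; 24hr plating; +ICI-182,780 10.0nM final; cpds 15 conc, 22hr, 37C/5% CO2; CellTiter-Fluor added at 21hr, fluorescence 1hr later.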

Assay [12] deals with Progesterone receptor (Homo sapiens) (UniProt P06401). Nature of the assay: qHTS assay to identify small molecule agonists of the progesterone receptor (PR) signaling pathway (AID 1346784; calls by dose curve; further: nearly all actives have a fitted effect of over 30% in size). The method in brief: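 Cells (PR-UAS-bla HEK 293T, GripTite) were plated in assay medium containing 2% charcoal-stripped FBS and incubated 6 hr. Test compounds in DMSO were added for 16 hr at 37C. FRET substrate was then loaded for 2 hr at room temperature before fluorescence reading.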

The target is the same in assay [13]. Nature of the assay: qHTS assay to identify small molecule antagonists of the progesterone receptor (PR) signaling pathway (AID 1346795; active means well fitted inhibition curve with a large enough effect in the signal ratio in the repeat runs, not every such curve was filed as active; the % refers to the signal ratio; further: potency means the concentration at half of the fitted maximal effect). The method in brief: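 Antagonist mode: compounds tested against 1 nM (final) promegestone stimulation in HEK293T cells expressing PR-UAS-bla reporter, 16 hr at 37C, 5% CO2; beta-lactamase activity detected via B/G FRET substrate after 2 hr at room temperature.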

A short description of assay [14]: qHTS assay to identify small molecule agonists of the progesterone receptor (PR) signaling pathway - cell viability counter screen (AID 1346799; calls by dose curve; further: nearly all actives have a fitted effect of over 45% in size). The method in brief:
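Cells (PR-UAS-bla HEK293T) are plated at 3,000/well in 2% charcoal-stripped FBS medium, rested 6 hr, dosed and incubated 16 hr at 37C. CellTiter-Glo is then added and luminescence measured after 30 min at room temperature.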

Assay [15] can be described thus: qHTS assay to identify small molecule antagonists of the TGF-beta/Smad signaling pathway - cell viability counter screen (AID 1346824). Further: nearly all actives have a fitted effect of over 50% in size. The method in brief: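 SBE-bla HEK 293T cells, incubated overnight, then compound plus 0.25 ng/mL TGF-beta1 (stock added) for 5 hr at 37 C. Viability was read in the same wells by CellTiter-Glo luminescence after 30 min at room temperature.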

Assay [16] is described as follows: qHTS assay to identify small molecule agonists of the TGF-beta/Smad signaling pathway - cell viability counter screen (AID 1346829). Further: top concentration of the series differs between compounds; nearly all actives have a fitted effect of over 45% in size. The method in brief:
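Compound-treated SBE-bla HEK 293T cells (5 hr, 37 C) were assessed for viability with CellTiter-Glo in parallel with the reporter read.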

The nature of assay [17]: qHTS assay to identify small molecule agonists of the TGF-beta/Smad signaling pathway (AID 1346859; active means well fitted activation curve with a large enough effect in the signal ratio in the repeat runs, not every such curve was filed as active; the % refers to the signal ratio; further: series mostly up to about 77 µM). The method in brief: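 Reporter line: HEK 293T with stably integrated SBE-controlled beta-lactamase. Compound exposure lasts 5 hr at 37 C and 5% CO2; substrate loading follows for 2 hr at room temperature, with emission read at 460 and 530 nm.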
Assay [18] concerns the target Thyrotropin-releasing hormone receptor (Homo sapiens) (UniProt P34981). Nature of the assay: qHTS assay to identify small molecule antagonists of the thyrotropin-releasing hormone receptor (TRHR) signaling pathway (AID 1346877; active means well fitted inhibition curve with a large enough effect in the repeat runs, not every such curve was filed as active; further: series mostly up to about 51 µM). The method in brief:
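Intracellular calcium fluorescence, read kinetically every second over 3 min, reports TRH-evoked signalling in HEK293 cells carrying TRHR. Test compounds were added 5 min ahead of a 1 nM TRH challenge.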

The nature of assay [19]: qHTS assay to identify small molecule antagonists of the sonic hedgehog signaling (Shh) pathway (AID 1259369; calls by dose curve; further: nearly all actives have a fitted effect of over 45% in size). The method in brief: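 3T3Gli1-Luc, conditioned-medium-stimulated, 24hr cpd, 37C/5% CO2; Gli1-driven firefly Luc luminescence after 30min RT with luciferase reagent. Cells plated 4hr before cpd.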
Assay [20] can be described thus: qHTS assay to identify small molecule antagonists of the progesterone receptor (PR) signaling pathway - cell viability counter screen (AID 1346798). Further: series mostly up to about 92 µM; nearly all actives have a fitted effect of over 50% in size. The method in brief:
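Counter screen for cytotoxicity: viability of PR-UAS-bla HEK293T cells was measured with CellTiter-Glo luminescence following 16 hr compound exposure in the presence of R5020.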

Values without a mark were called inactive. Records with an inconclusive call do not appear. Activity calls are given as the source filed them. Unless noted, the call rests on the fitted dose curve; in most records, active means well fitted curve in the direction sought with a large enough effect in the repeat runs; inconclusive means weak or mixed curves; inactive means no such curve, though single readings can be large; an effect the other way counts as inactive or inconclusive.

Estrogen receptor (Homo sapiens), sequence (P03372 whole entry, looked up): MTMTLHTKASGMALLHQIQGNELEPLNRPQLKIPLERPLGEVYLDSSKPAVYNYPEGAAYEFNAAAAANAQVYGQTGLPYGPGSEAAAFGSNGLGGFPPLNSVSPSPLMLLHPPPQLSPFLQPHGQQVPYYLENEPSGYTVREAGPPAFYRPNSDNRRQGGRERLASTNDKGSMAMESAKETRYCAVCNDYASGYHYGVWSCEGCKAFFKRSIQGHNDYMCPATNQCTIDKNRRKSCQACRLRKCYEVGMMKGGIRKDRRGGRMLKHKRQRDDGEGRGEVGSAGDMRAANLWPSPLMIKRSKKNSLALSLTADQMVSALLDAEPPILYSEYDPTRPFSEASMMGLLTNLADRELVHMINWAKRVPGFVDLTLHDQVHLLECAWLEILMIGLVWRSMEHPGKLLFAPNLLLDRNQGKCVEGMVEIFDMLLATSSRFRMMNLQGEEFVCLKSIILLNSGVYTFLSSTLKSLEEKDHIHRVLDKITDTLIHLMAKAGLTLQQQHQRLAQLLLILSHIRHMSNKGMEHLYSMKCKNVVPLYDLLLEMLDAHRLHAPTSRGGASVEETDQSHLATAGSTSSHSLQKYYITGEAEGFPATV
Estrogen receptor beta (Homo sapiens), sequence (Q92731 whole entry, looked up, the tested form may be a part): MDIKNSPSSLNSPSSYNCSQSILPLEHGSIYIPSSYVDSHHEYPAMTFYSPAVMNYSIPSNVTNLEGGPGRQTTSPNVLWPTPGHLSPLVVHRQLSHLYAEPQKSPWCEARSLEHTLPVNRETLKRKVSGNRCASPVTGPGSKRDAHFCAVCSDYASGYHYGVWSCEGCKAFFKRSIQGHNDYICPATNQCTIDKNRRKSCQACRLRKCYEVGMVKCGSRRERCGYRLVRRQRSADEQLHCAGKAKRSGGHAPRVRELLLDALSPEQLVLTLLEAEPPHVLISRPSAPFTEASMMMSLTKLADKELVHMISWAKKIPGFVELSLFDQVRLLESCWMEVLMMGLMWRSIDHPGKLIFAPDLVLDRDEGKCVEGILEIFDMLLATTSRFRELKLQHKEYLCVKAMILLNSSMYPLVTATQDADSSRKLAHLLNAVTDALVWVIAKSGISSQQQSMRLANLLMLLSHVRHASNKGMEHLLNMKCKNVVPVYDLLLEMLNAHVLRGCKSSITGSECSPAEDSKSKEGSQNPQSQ
Progesterone receptor (Homo sapiens), sequence (P06401 whole entry, looked up): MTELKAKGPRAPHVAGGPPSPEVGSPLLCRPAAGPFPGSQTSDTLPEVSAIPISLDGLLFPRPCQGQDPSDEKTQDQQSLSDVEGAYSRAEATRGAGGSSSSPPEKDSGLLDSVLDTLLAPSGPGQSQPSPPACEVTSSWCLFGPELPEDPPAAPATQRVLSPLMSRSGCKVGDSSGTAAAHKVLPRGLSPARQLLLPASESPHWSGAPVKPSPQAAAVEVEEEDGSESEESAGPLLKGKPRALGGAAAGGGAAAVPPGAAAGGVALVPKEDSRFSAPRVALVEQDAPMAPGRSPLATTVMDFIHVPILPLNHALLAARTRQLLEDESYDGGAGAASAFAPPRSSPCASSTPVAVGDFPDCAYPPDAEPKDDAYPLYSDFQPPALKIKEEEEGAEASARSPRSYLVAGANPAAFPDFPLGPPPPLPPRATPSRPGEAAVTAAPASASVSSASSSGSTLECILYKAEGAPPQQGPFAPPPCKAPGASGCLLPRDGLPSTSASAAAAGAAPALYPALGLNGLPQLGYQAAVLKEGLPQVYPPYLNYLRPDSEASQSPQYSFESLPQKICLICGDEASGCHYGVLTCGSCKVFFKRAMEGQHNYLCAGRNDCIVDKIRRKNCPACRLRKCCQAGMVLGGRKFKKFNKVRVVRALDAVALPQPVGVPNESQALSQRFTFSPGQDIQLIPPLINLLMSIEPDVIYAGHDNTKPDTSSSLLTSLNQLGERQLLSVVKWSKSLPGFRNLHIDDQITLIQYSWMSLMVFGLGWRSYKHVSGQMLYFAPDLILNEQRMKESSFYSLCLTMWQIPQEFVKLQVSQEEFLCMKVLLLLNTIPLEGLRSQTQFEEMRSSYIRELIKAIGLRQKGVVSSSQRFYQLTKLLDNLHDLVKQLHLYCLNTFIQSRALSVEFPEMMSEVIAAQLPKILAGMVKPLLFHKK
Thyrotropin-releasing hormone receptor (Homo sapiens), sequence (P34981 whole entry, looked up): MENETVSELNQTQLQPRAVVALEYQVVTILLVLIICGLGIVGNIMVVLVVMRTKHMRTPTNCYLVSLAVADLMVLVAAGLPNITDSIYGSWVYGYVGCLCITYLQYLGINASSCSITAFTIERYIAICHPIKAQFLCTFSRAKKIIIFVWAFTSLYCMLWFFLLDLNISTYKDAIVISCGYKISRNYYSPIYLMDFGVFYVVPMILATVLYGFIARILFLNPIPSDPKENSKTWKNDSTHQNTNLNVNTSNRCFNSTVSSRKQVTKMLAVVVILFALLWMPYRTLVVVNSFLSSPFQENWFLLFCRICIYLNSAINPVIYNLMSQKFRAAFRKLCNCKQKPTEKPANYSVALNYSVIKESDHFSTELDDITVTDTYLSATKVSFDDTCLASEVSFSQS
Thyrotropin receptor (Homo sapiens), sequence (P16473 whole entry, looked up): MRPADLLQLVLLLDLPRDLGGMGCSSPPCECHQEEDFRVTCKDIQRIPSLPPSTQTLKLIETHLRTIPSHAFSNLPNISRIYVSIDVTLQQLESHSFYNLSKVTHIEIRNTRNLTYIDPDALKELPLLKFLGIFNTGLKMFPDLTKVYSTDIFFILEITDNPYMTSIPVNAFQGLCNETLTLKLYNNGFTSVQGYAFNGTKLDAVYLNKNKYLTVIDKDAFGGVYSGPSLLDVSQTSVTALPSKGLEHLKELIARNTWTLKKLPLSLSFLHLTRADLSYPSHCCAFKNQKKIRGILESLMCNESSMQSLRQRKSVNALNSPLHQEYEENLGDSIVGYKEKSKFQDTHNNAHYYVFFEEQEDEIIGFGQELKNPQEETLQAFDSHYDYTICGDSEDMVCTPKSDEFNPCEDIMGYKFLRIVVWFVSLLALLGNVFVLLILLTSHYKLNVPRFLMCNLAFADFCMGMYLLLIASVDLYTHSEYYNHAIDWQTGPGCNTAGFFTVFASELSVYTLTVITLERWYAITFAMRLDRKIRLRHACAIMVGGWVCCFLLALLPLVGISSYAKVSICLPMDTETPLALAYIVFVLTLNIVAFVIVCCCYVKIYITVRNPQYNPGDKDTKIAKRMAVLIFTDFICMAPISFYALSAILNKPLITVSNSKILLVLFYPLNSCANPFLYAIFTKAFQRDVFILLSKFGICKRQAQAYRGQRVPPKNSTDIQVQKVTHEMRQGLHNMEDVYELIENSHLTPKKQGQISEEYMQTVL
Androgen receptor (Homo sapiens), sequence (P10275 whole entry, looked up): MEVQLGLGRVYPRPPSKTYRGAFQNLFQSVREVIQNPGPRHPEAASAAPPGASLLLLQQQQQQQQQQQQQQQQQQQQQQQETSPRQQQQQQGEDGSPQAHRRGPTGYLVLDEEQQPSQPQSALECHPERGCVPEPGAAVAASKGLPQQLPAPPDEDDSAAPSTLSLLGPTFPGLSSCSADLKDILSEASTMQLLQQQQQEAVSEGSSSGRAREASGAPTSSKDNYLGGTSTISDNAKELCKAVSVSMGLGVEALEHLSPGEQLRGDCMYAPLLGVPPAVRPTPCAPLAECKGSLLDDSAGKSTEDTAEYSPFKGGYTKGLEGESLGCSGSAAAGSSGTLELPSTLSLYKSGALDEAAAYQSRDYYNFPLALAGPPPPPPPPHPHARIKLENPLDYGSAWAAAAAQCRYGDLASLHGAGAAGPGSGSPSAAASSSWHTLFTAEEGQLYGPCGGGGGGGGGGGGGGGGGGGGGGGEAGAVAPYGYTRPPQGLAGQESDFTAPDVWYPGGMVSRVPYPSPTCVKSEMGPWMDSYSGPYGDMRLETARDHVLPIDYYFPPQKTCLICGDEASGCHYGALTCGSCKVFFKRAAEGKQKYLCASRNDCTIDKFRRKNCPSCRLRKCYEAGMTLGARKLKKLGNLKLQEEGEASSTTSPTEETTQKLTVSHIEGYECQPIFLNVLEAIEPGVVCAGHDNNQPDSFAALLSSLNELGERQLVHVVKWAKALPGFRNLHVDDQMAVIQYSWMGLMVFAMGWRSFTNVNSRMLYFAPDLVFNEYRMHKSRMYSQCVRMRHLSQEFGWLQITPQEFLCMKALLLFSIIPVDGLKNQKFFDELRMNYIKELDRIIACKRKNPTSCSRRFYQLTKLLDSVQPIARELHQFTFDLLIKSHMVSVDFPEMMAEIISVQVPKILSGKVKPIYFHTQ

Take `C=C(C)C1CCC(C)(O)CC1` (centres undefined): the result in assay [1], in [3], in assay [7], in assay [8], in assay [9] and in assay [10] was inactive. For the same molecule, the molecule was called inactive in [15], in assay [16], in assay [17] and in assay [18]. In addition, the Potency entry in assay [2], in [4], in assay [5], in assay [6], in [11] and in assay [12] was “inactive” each time. Moreover, the Potency entry in [13] and in [14] was “inactive” in each case.
Consider `C[C@@H]1O[C@@H](O[C@@H]2[C@@H](O)[C@H](OCCc3ccc(O)c(O)c3)O[C@H](CO[C@@H]3O[C@H](CO)[C@@H](O)[C@H](O)[C@H]3O)[C@H]2OC(=O)/C=C/c2ccc(O)c(O)c2)[C@H](O)[C@H](O)[C@H]1O`, for which the molecule was classed as inactive in assay [1], in [7], in assay [15], in assay [16], in assay [17] and in assay [18]. Also, the Potency entry in assay [19], in assay [5], in assay [20] and in [14] was “inactive” in each case.
`CC(=O)Nc1cccc(C)c1`: the molecule was called inactive in [1], in assay [7], in assay [8], in assay [9], in assay [15] and in [16]. Further, the molecule was classed as inactive in assay [17]. Further, the Potency entry in assay [19], in [11], in assay [12], in [13], in [20] and in [14] was “inactive” in each case.
As for `CC(=O)/C=C/C1C(C)=CCC(C)C1(C)C` (centres undefined), the molecule was called inactive in [1], in [3], in assay [7], in assay [8], in assay [9] and in assay [10]. Moreover, the molecule was called inactive in assay [15], in assay [16] and in assay [17]. Also, the Potency result in assay [2], in [4], in [5], in [11], in assay [12] and in assay [13] was “inactive” throughout. Also, the Potency result in assay [20] and in assay [14] was “inactive” in each case.
In the case of `CCCCCCOc1ccccc1C(N)=O`, the outcome in assay [1], in assay [3], in assay [7], in [8], in assay [9] and in assay [15] was inactive. Moreover, the molecule was classed as inactive in assay [16]. Also, the Potency result in [2], in [5] and in [12] was “inactive” in each case. Besides, the Potency in [13] is 7.5 µM (active).
On to `CCCCCCCCCC(C)=O`, for which the molecule was called inactive in [1], in [3], in assay [7], in assay [8], in [9] and in assay [15]. The call in assay [16], in assay [17] and in assay [18] was inactive. For the same molecule, the Potency result in assay [2], in assay [4], in assay [5], in [6], in assay [11] and in [12] was “inactive” throughout. For the same molecule, the Potency entry in assay [13], in assay [20] and in [14] was “inactive” in each case.
On to `COc1ccc(Br)c(C)c1`, for which the result in assay [1], in assay [7], in assay [9], in [10], in [15] and in assay [16] was inactive. In assay [18], the outcome was inactive. In addition, the Potency entry in [19], in [5], in assay [11], in assay [12], in assay [13] and in assay [20] was “inactive” throughout. Moreover, the Potency entry in assay [14] is “inactive”.
As for `CC(C)C[C@H](NC(=O)CNC(=O)[C@H](Cc1ccc(O)cc1)NC(=O)[C@H](CO)NC(=O)[C@H](Cc1c[nH]c2ccccc12)NC(=O)[C@H](Cc1cnc[nH]1)NC(=O)[C@@H]1CCC(=O)N1)C(=O)N[C@@H](CCCN=C(N)N)C(=O)N1CCC[C@H]1C(=O)NCC(N)=O` (stereo in doubt), the result in [1], in [3], in [7], in [15], in assay [16] and in assay [17] was inactive. The result in [18] was inactive. In addition, the Potency entry in [2], in [4], in [11], in [12], in [13] and in assay [20] was “inactive” each time.
